The values below come from publication PMC7862700, “An all-to-all approach to the identification of sequence-specific readers for epigenetic DNA modifications on cytosine”.

What all share (test): DAPPL (digital affinity profiling via proximity ligation, sequencing); 10 mM Tris-HCl pH 7.5, 50 mM NaCl, 1 mM DTT, 4% glycerol, room temperature, 30 min; GST-TFs on glutathione beads, 16-mer random dsDNA library, 0.1% formaldehyde crosslink after washing; high values mean tight binding
One assay deals with ETV5 (Homo sapiens, UniProt P41161 1-510). The following applies: protein: recombinant; tags: N-terminal GST; dsDNA, one strand shown. An outline of the steps:
(§1)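 In yeast, human transcription factors were expressed with a GST fusion, then pulled down on glutathione beads and given DNA barcodes. Pooled with a tag-only sample, they were exposed to 200 nmole of a 16-mer random double-stranded DNA library (Tris/NaCl/DTT/glycerol buffer, room temperature, 30 min), washed, crosslinked with 0.1% formaldehyde, proximity-ligated using BsaI/T4 ligase for 1 h at 37 °C, PCR-amplified and read on an Illumina NextSeq500. Each hexamer's frequency of reads for a factor, divided by the matching frequency for the tag-only sample, gives the binding signal.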

A further assay addresses HSF1 (Homo sapiens, UniProt Q00613 1-529). Conditions: protein: recombinant; tags: N-terminal GST; chain copies: 3; dsDNA, one strand shown. An outline of the steps:
as §1

A further assay has as its target T1, SPIC (Homo sapiens, UniProt Q8N5J4 1-248).
T1 sequence: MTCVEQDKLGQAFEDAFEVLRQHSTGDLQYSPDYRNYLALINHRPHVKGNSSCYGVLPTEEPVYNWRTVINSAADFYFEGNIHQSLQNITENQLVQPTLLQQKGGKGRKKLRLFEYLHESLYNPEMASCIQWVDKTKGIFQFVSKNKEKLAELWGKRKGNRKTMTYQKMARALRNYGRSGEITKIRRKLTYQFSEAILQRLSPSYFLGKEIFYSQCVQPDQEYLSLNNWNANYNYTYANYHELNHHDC
Conditions: protein: recombinant; tags: N-terminal GST; dsDNA, one strand shown. An outline of the steps:
as §1

The target of the next assay is ELF4 (Homo sapiens, UniProt Q99607 1-663). Conditions: protein: recombinant; tags: N-terminal GST; dsDNA, one strand shown. The essentials:
as §1

The next assay addresses T2, ELK4 (Homo sapiens, UniProt P28324-2 1-405).
T2 sequence: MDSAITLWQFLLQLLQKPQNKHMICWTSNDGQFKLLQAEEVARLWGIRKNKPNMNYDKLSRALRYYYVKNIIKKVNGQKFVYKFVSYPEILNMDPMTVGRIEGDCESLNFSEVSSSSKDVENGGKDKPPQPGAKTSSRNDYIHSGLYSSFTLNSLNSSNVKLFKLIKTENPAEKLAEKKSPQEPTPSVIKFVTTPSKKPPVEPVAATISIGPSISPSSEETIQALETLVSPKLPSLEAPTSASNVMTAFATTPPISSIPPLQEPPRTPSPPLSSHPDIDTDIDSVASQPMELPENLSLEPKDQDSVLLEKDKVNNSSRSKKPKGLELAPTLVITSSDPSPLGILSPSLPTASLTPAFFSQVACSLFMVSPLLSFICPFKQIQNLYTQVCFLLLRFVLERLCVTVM
The following applies: protein: recombinant; tags: N-terminal GST; dsDNA, one strand shown. The essentials: as §1

For a further assay, the target named is T3, ETV2 (Homo sapiens, UniProt O00321 1-342).
T3 sequence: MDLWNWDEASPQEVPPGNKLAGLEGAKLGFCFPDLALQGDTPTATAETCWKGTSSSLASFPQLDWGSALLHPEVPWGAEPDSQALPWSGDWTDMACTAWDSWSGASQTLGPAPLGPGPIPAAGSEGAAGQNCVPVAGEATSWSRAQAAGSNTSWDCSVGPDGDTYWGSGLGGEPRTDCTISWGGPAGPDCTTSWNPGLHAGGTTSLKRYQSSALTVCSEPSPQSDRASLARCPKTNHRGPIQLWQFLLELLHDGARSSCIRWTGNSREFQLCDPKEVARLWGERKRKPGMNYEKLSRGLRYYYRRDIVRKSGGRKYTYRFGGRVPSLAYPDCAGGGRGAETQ
Conditions: protein: recombinant; tags: N-terminal GST; dsDNA, one strand shown. An outline of the steps: as §1

A further assay has as its target T4, ELF3 (Homo sapiens, UniProt P78545 1-371).
T4 sequence: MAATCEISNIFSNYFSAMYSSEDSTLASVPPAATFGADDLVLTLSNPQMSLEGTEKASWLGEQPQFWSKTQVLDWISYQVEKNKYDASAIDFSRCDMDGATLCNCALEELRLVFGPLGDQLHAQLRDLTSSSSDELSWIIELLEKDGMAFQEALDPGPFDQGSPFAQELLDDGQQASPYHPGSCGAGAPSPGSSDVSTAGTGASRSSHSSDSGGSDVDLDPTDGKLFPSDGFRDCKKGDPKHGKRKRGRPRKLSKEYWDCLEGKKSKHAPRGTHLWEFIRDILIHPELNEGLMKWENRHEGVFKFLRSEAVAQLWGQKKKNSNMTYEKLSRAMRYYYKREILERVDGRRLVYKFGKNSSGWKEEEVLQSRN
Conditions: protein: recombinant; tags: N-terminal GST; dsDNA, one strand shown. An outline of the steps:
as §1

Another assay concerns the target CRX (Homo sapiens, UniProt O43186 1-299). Conditions: protein: recombinant; tags: N-terminal GST; dsDNA, one strand shown. An outline of the steps: as §1
The target in a further assay is ETV1 (Homo sapiens, UniProt P50549 1-477). The following applies: protein: recombinant; tags: N-terminal GST; dsDNA, one strand shown. The essentials:
as §1

The next assay concerns the target T5, FEV (Homo sapiens, UniProt Q99581 1-238).
T5 sequence: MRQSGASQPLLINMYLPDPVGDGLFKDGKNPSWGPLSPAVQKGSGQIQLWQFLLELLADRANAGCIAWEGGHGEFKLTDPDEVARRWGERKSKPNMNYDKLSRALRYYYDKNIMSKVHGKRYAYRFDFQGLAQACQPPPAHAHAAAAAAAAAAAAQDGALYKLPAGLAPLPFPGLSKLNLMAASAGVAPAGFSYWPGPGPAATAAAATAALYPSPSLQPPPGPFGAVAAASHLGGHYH
The following applies: protein: recombinant; tags: N-terminal GST; dsDNA, one strand shown. An outline of the steps:
as §1

CRX, sequence (O43186 whole entry): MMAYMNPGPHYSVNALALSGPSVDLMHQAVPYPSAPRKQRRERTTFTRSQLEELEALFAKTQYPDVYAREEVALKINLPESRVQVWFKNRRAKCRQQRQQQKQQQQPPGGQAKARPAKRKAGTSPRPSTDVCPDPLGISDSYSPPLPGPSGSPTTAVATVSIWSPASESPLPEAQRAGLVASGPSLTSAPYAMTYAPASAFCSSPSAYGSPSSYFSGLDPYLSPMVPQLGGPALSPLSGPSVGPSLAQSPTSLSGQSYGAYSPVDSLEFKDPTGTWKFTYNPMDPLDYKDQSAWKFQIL
HSF1, sequence (Q00613 whole entry): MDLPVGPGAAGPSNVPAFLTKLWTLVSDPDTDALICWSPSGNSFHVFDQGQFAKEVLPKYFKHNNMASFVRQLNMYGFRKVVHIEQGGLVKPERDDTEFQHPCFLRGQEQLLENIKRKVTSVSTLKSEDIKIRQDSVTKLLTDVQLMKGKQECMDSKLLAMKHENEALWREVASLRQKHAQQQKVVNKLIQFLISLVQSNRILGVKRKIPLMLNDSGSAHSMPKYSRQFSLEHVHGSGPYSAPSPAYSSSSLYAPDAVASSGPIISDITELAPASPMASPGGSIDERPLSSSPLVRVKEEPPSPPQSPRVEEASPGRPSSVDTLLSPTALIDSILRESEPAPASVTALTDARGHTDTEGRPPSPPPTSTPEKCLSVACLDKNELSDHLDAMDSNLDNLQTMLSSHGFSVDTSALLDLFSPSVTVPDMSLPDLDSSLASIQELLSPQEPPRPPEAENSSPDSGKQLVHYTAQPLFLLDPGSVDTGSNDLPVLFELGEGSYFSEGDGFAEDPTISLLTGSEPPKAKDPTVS
ETV1, sequence (P50549 whole entry): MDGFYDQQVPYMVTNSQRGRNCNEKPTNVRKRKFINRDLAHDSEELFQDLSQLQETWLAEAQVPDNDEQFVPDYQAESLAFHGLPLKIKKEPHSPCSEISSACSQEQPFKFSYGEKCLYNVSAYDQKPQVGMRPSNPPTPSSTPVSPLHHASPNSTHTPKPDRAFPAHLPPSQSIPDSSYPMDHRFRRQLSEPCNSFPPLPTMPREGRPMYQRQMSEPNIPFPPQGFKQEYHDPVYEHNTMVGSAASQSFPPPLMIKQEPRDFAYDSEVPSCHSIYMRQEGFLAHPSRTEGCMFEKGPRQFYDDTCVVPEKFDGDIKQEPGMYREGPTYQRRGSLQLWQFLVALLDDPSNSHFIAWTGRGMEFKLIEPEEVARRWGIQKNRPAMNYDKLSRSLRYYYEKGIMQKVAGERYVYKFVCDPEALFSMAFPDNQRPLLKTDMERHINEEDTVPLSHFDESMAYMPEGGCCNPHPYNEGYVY
ELF4, sequence (Q99607 whole entry): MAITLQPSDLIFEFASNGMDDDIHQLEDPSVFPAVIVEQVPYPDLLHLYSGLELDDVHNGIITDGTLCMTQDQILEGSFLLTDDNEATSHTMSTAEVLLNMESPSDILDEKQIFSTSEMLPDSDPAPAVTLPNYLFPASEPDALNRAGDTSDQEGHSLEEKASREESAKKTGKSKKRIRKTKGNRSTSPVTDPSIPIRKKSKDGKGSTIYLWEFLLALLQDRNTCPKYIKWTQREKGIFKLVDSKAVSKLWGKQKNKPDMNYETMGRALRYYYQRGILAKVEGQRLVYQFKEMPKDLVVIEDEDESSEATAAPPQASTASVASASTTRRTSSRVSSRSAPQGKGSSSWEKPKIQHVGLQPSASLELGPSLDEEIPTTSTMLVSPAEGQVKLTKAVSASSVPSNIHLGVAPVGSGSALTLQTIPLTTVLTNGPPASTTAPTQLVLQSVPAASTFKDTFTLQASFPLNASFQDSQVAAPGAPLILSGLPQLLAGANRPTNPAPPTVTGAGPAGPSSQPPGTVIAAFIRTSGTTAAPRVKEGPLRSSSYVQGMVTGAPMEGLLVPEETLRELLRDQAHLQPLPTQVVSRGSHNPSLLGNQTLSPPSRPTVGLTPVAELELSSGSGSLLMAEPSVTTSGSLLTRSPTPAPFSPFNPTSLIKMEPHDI
ETV5, sequence (P41161 whole entry, the tested form may be a part): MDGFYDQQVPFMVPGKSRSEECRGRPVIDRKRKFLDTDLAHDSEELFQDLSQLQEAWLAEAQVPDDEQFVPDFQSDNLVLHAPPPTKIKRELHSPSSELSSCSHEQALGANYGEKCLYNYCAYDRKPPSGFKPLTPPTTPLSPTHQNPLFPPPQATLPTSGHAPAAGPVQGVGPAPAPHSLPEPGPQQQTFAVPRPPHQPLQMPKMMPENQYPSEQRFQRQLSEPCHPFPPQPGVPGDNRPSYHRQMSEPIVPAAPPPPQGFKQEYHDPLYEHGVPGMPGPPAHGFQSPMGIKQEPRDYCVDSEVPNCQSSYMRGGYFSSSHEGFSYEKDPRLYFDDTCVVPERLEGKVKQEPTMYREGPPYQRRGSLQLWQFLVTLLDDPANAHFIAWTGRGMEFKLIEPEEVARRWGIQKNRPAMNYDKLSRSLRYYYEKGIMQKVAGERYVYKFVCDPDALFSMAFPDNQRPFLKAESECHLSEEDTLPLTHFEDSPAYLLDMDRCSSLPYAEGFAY

As to GTTAAA, the binding signal in the assay with ETV5 is 1.02 fold enrichment (6-mer frequency, TF over GST control); with HSF1, 1.01 fold enrichment (6-mer frequency, TF over GST control); with SPIC, 1.17 fold enrichment (6-mer frequency, TF over GST control); with ELF4, 1.07 fold enrichment (6-mer frequency, TF over GST control); with ELK4 it was 1.04 fold enrichment (6-mer frequency, TF over GST control); in the assay with ETV2 it was 1.11 fold enrichment (6-mer frequency, TF over GST control). Moreover, the binding signal with ELF3 is 1.29 fold enrichment (6-mer frequency, TF over GST control); with CRX, 1.27 fold enrichment (6-mer frequency, TF over GST control).

AGGTTT: the binding signal with ETV5 is 1.05 fold enrichment (6-mer frequency, TF over GST control); in the assay with HSF1, 1.04 fold enrichment (6-mer frequency, TF over GST control); with SPIC, 1.03 fold enrichment (6-mer frequency, TF over GST control); with ELF4 it was 1.07 fold enrichment (6-mer frequency, TF over GST control); with ELK4, 1.06 fold enrichment (6-mer frequency, TF over GST control); in the assay with ETV2 it was 1.05 fold enrichment (6-mer frequency, TF over GST control). The binding signal with ELF3 was 1.07 fold enrichment (6-mer frequency, TF over GST control); in the assay with CRX, 1.19 fold enrichment (6-mer frequency, TF over GST control); with ETV1 it was 1.1 fold enrichment (6-mer frequency, TF over GST control).

Regarding AAGAAT, the binding signal with FEV is 1.09 fold enrichment (6-mer frequency, TF over GST control); with ETV5, 1.11 fold enrichment (6-mer frequency, TF over GST control); with HSF1 it was 1.83 fold enrichment (6-mer frequency, TF over GST control); with SPIC, 1.08 fold enrichment (6-mer frequency, TF over GST control); with ELF4, 1.24 fold enrichment (6-mer frequency, TF over GST control); in the assay with ELK4, 1.09 fold enrichment (6-mer frequency, TF over GST control). Moreover, the binding signal is 1.12 fold enrichment (6-mer frequency, TF over GST control) with ETV2; 1.17 fold enrichment (6-mer frequency, TF over GST control) with ELF3; 1.43 fold enrichment (6-mer frequency, TF over GST control) with CRX; 1.15 fold enrichment (6-mer frequency, TF over GST control) in the assay with ETV1.

ATCTAC: the binding signal with FEV was 1.33 fold enrichment (6-mer frequency, TF over GST control); with ETV5, 1.25 fold enrichment (6-mer frequency, TF over GST control); with HSF1, 1.43 fold enrichment (6-mer frequency, TF over GST control); with SPIC it was 1.34 fold enrichment (6-mer frequency, TF over GST control); with ELF4, 1.27 fold enrichment (6-mer frequency, TF over GST control); in the assay with ELK4 it was 1.11 fold enrichment (6-mer frequency, TF over GST control). Further, the binding signal with ETV2 was 1.29 fold enrichment (6-mer frequency, TF over GST control); with ELF3, 1.33 fold enrichment (6-mer frequency, TF over GST control); in the assay with CRX, 1.5 fold enrichment (6-mer frequency, TF over GST control); with ETV1 it was 1.26 fold enrichment (6-mer frequency, TF over GST control).

ATATTT: the binding signal in the assay with FEV is 1.47 fold enrichment (6-mer frequency, TF over GST control); with ETV5, 1.54 fold enrichment (6-mer frequency, TF over GST control); in the assay with HSF1, 1.52 fold enrichment (6-mer frequency, TF over GST control); with SPIC, 1.45 fold enrichment (6-mer frequency, TF over GST control); in the assay with ELF4, 1.53 fold enrichment (6-mer frequency, TF over GST control); with ELK4, 1.81 fold enrichment (6-mer frequency, TF over GST control). For the same sequence, the binding signal in the assay with ETV2 is 1.55 fold enrichment (6-mer frequency, TF over GST control); in the assay with ELF3, 1.54 fold enrichment (6-mer frequency, TF over GST control); with CRX it was 1.6 fold enrichment (6-mer frequency, TF over GST control); with ETV1, 1.56 fold enrichment (6-mer frequency, TF over GST control).

On to ATAGCT, for which the binding signal with FEV was 1.16 fold enrichment (6-mer frequency, TF over GST control); with ETV5, 1.2 fold enrichment (6-mer frequency, TF over GST control); with HSF1 it was 1.06 fold enrichment (6-mer frequency, TF over GST control); with SPIC it was 1.15 fold enrichment (6-mer frequency, TF over GST control); with ELF4 it was 1.07 fold enrichment (6-mer frequency, TF over GST control); with ELK4 it was 1.25 fold enrichment (6-mer frequency, TF over GST control). The binding signal with ETV2 was 1.27 fold enrichment (6-mer frequency, TF over GST control); in the assay with ELF3, 1.26 fold enrichment (6-mer frequency, TF over GST control); in the assay with CRX, 1.26 fold enrichment (6-mer frequency, TF over GST control); in the assay with ETV1, 1.11 fold enrichment (6-mer frequency, TF over GST control).

Turning to TAATGT, the binding signal is 1.14 fold enrichment (6-mer frequency, TF over GST control) in the assay with ETV5; 1.19 fold enrichment (6-mer frequency, TF over GST control) with HSF1; 1.21 fold enrichment (6-mer frequency, TF over GST control) in the assay with SPIC; 1.11 fold enrichment (6-mer frequency, TF over GST control) with ELF4; 1.19 fold enrichment (6-mer frequency, TF over GST control) with ELK4; 1.08 fold enrichment (6-mer frequency, TF over GST control) with ETV2. Also, the binding signal is 1.04 fold enrichment (6-mer frequency, TF over GST control) in the assay with ELF3; 1.5 fold enrichment (6-mer frequency, TF over GST control) with CRX; 1.16 fold enrichment (6-mer frequency, TF over GST control) with ETV1.

On to AACGAA, for which the binding signal is 1.15 fold enrichment (6-mer frequency, TF over GST control) with FEV; 1.22 fold enrichment (6-mer frequency, TF over GST control) with ETV5; 1.33 fold enrichment (6-mer frequency, TF over GST control) in the assay with HSF1; 1.2 fold enrichment (6-mer frequency, TF over GST control) with SPIC; 1.1 fold enrichment (6-mer frequency, TF over GST control) with ELF4; 1.13 fold enrichment (6-mer frequency, TF over GST control) with ELK4. Moreover, the binding signal was 1.11 fold enrichment (6-mer frequency, TF over GST control) with ETV2; 1.19 fold enrichment (6-mer frequency, TF over GST control) in the assay with ELF3; 1.08 fold enrichment (6-mer frequency, TF over GST control) with CRX; 1.09 fold enrichment (6-mer frequency, TF over GST control) with ETV1.
